# From PubChem BioAssay (NCI)
# This is part of a sample that, as a whole, favours compounds with a hit. Of some 83,000 tested, about 20% had one in any assay.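 The endpoint reported here, percent growth, reads 100 for growth as untreated, 0 for no net growth and -100 for all cells dead.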 Unmarked numbers belong to inactive results. Active and inactive are the calls of the source. The calls were made as follows: active = growth percent below 10; inactive = the rest.
# Test system: TK-10 renal
# Test: NCI-60 one-dose screen, 48 h (100 = growth as untreated, 0 = no growth, -100 = all killed)
# Settings: 10 µM unless noted
row,Structure (SMILES),growth
1,O=C1Nc2ccccc2/C1=C\c1cccc(/C=C2/C(=O)Nc3ccccc32)n1,-59.3% (active)
2,COc1ccc(/C=N/NC(=O)c2cccc3cc[nH]c23)cc1O,47.1%
3,CCN1C(=O)N(CC)C2C1NN=c1s/c(=C3\C(=O)Nc4ccccc43)c(=O)n12 (stereo unspecified),60.5%
4,CC(C)(O)C1CCCN1C(=O)c1ccccc1I (stereo unspecified),107%
5,O=C1NC(=S)NC(=O)C1=Cc1cccc(C=C2C(=O)NC(=S)NC2=O)c1,104%
6,Cn1c2c(Cl)c(Cl)ccc2c2cc(N)[nH]c(=O)c21,120%
7,COc1ccc(-c2cnnc3c(-c4cccc(C(F)(F)F)c4)cnn23)cc1,21%
8,O=C1Nc2c(ccc(Cl)c2Cl)/C1=C/c1ccc([N+](=O)[O-])cc1,103%
9,COc1ccc(-c2nc(SCC(C)C)nc(N/N=C(/C)c3ccc(OC)c(OC)c3)c2C#N)cc1,101%
10,NS(=O)(=O)c1cccc(NC(=O)C(=O)C2C(=O)Nc3ccccc32)c1 (stereo unspecified),129%
11,O=S(=O)(c1cccc(NC2=Nc3cccc4cccc2c34)c1)N1CCCC1,90.5%
12,CCOC(=O)c1c(SC)nn(-c2cc(=O)[nH]c3ccc(Br)cc23)c1N,110%
13,CC(=O)c1c[nH]c2ccc(-c3ccnc(Nc4ccc(NC(=O)C5CCCC5)c(CN5CCOCC5)c4)n3)cc12,0.0909% (active)
14,COc1ccc(/C=C(/c2ccccc2)[N+](=O)[O-])cc1,-83.2% (active)
15,O=C1Nc2c(ccc(Cl)c2Cl)/C1=C/c1ccccn1,120%
16,CCN(CCNc1cc(OC)cc2cccnc12)CCc1ccccc1,101%
17,COc1cc2nc(-c3ccc(C#N)cc3)[nH]c(=O)c2cc1OC,271%
18,CCCOc1nc(SCCC)nc2c1cnn2-c1ccccc1,149%
19,O=S(=O)(c1ccccc1)N1CCCc2ccccc21,94.5%

row,Structure (SMILES),growth
1,O=C(Nc1ccc(Cl)cc1)Nc1ccc(Cl)c(Cl)c1,12.5%
2,COc1cc(NCC(O)CN(CC(C)C)C2CCCC2)c2ncccc2c1 (stereo unspecified),110%
3,COc1ccc(Nn2c(SCC(=O)Nc3nc(-c4ccc(Cl)cc4)cs3)nc(C)c2C)cc1,68.5%
4,COc1cccc2c1C(=O)c1c(O)c3c(c(O)c1C2=O)C[C@@](O)(C(=O)CO)C[C@@H]3O[C@H]1C[C@H](N)[C@@H](O)[C@H](C)O1,6.82% (active)
5,Clc1ccc(N2N=C(c3cccc(Nc4ccncc4)c3)CC2c2ccc3c(c2)OCO3)cc1 (stereo unspecified),83.5%
6,O=C(N/N=C/c1ccncc1)c1ccccc1Nc1cccc(C(F)(F)F)c1,102%
7,COc1ccc(Cc2nc3cc(OC)c(OC)cc3c(=O)[nH]2)cc1,237%
8,COc1ccc(-c2c[nH]c(C(=O)O)c2-c2cc(OC)c3c(c2OC)OCO3)cc1,116%
9,Clc1ccc(N2N=C(c3cccc(Nc4ccncc4)c3)CC2c2ccccc2)cc1 (stereo unspecified),106%
10,COc1ccc(Cn2nc(-c3cc(OC)c(OC)c(OC)c3)c3c2CCc2cnoc2-3)cc1OC,72.5%
11,COc1cc2nnn3c4ncccc4c(N=O)c3c2cc1OC,98.8%
12,Clc1nc(Cl)c2ncn(CC3(Cn4cnc5c(Cl)nc(Cl)nc54)COC3)c2n1,-93.2% (active)
13,C(=N\Nc1ncc(-c2cc3cc4c(cc3o2)OCO4)s1)/c1c[nH]c2ccccc12,22.7%
14,COc1ccc(-c2nn(Cc3ccccc3)c3c2-c2oncc2CC3)cc1OC,84.1%
15,COc1cc(/C=C/C(=O)c2c(C)oc3nc[nH]c(=O)c23)ccc1O,135%
16,CCc1nc(C)cn1C(=O)OCc1nc2nc(Cl)nc(N3CCOCC3)c2[nH]1,-91.5% (active)
17,O=C(Nc1ccccc1)Oc1ccccc1-c1ccccc1,94.1%
18,COc1ccc(C(O)c2cc3c(N)c(C(=O)Nc4ccccc4)sc3nc2C)cc1 (stereo unspecified),44.2%
19,CCC(C)N(CCNc1cc(OC)cc2cccnc12)CCC(C)C (stereo unspecified),96.7%

# Test system: ACHN renal
# Test: as above
# Settings: 10 µM unless noted
row,Structure (SMILES),growth
1,O=C1Nc2ccccc2/C1=C\c1cccc(/C=C2/C(=O)Nc3ccccc32)n1,-100% (active)
2,COc1ccc(/C=N/NC(=O)c2cccc3cc[nH]c23)cc1O,57.9%
3,CCN1C(=O)N(CC)C2C1NN=c1s/c(=C3\C(=O)Nc4ccccc43)c(=O)n12 (stereo unspecified),43%
4,CC(C)(O)C1CCCN1C(=O)c1ccccc1I (stereo unspecified),105%
5,O=C1NC(=S)NC(=O)C1=Cc1cccc(C=C2C(=O)NC(=S)NC2=O)c1,113%
6,Cn1c2c(Cl)c(Cl)ccc2c2cc(N)[nH]c(=O)c21,82.6%
7,COc1ccc(-c2cnnc3c(-c4cccc(C(F)(F)F)c4)cnn23)cc1,14.9%
8,O=C1Nc2c(ccc(Cl)c2Cl)/C1=C/c1ccc([N+](=O)[O-])cc1,87.8%
9,COc1ccc(-c2nc(SCC(C)C)nc(N/N=C(/C)c3ccc(OC)c(OC)c3)c2C#N)cc1,90.5%
10,NS(=O)(=O)c1cccc(NC(=O)C(=O)C2C(=O)Nc3ccccc32)c1 (stereo unspecified),90.4%
11,O=S(=O)(c1cccc(NC2=Nc3cccc4cccc2c34)c1)N1CCCC1,66.9%
12,CCOC(=O)c1c(SC)nn(-c2cc(=O)[nH]c3ccc(Br)cc23)c1N,98.3%
13,CC(=O)c1c[nH]c2ccc(-c3ccnc(Nc4ccc(NC(=O)C5CCCC5)c(CN5CCOCC5)c4)n3)cc12,-5.66% (active)
14,COc1ccc(/C=C(/c2ccccc2)[N+](=O)[O-])cc1,-97.4% (active)
15,O=C1Nc2c(ccc(Cl)c2Cl)/C1=C/c1ccccn1,72.6%
16,CCN(CCNc1cc(OC)cc2cccnc12)CCc1ccccc1,84.1%
17,COc1cc2nc(-c3ccc(C#N)cc3)[nH]c(=O)c2cc1OC,118%
18,CCCOc1nc(SCCC)nc2c1cnn2-c1ccccc1,111%
19,O=S(=O)(c1ccccc1)N1CCCc2ccccc21,99.4%

row,Structure (SMILES),growth
1,O=C(Nc1ccc(Cl)cc1)Nc1ccc(Cl)c(Cl)c1,-9.93% (active)
2,COc1cc(NCC(O)CN(CC(C)C)C2CCCC2)c2ncccc2c1 (stereo unspecified),80.2%
3,COc1ccc(Nn2c(SCC(=O)Nc3nc(-c4ccc(Cl)cc4)cs3)nc(C)c2C)cc1,52%
4,COc1cccc2c1C(=O)c1c(O)c3c(c(O)c1C2=O)C[C@@](O)(C(=O)CO)C[C@@H]3O[C@H]1C[C@H](N)[C@@H](O)[C@H](C)O1,-36.9% (active)
5,Clc1ccc(N2N=C(c3cccc(Nc4ccncc4)c3)CC2c2ccc3c(c2)OCO3)cc1 (stereo unspecified),41.6%
6,O=C(N/N=C/c1ccncc1)c1ccccc1Nc1cccc(C(F)(F)F)c1,90.5%
7,COc1ccc(Cc2nc3cc(OC)c(OC)cc3c(=O)[nH]2)cc1,72.2%
8,COc1ccc(-c2c[nH]c(C(=O)O)c2-c2cc(OC)c3c(c2OC)OCO3)cc1,100%
9,Clc1ccc(N2N=C(c3cccc(Nc4ccncc4)c3)CC2c2ccccc2)cc1 (stereo unspecified),94.9%
10,COc1ccc(Cn2nc(-c3cc(OC)c(OC)c(OC)c3)c3c2CCc2cnoc2-3)cc1OC,74.9%
11,COc1cc2nnn3c4ncccc4c(N=O)c3c2cc1OC,-2.46% (active)
12,Clc1nc(Cl)c2ncn(CC3(Cn4cnc5c(Cl)nc(Cl)nc54)COC3)c2n1,-98.7% (active)
13,C(=N\Nc1ncc(-c2cc3cc4c(cc3o2)OCO4)s1)/c1c[nH]c2ccccc12,-31.4% (active)
14,COc1ccc(-c2nn(Cc3ccccc3)c3c2-c2oncc2CC3)cc1OC,90.9%
15,COc1cc(/C=C/C(=O)c2c(C)oc3nc[nH]c(=O)c23)ccc1O,101%
16,CCc1nc(C)cn1C(=O)OCc1nc2nc(Cl)nc(N3CCOCC3)c2[nH]1,-100% (active)
17,O=C(Nc1ccccc1)Oc1ccccc1-c1ccccc1,99.9%
18,COc1ccc(C(O)c2cc3c(N)c(C(=O)Nc4ccccc4)sc3nc2C)cc1 (stereo unspecified),25.7%
19,CCC(C)N(CCNc1cc(OC)cc2cccnc12)CCC(C)C (stereo unspecified),75.2%
